In PubChem BioAssay:
Results filed as inconclusive are left out. Activity calls are given as the source filed them. Unless noted, the limit is not given here; nearly all actives have AC50 up to about 30 µM.

Columns and labels:
[1] = growth inhibition of DIPG glioma cells, dose response, cell-based, SU-DIPG-XIII, MIPE4.0, CellTiter-Glo, qHTS (AID 1347061; cut-off not given, nearly all actives have AC50 up to about 37 µM;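 also: cells exposed to compound for 48 hours before readout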); conditions: SU-DIPG-XIII viability, CellTiter-Glo ATP luminescence
[2] = growth inhibition of DIPG glioma cells, dose response, cell-based, JHH-DIPG-1, MIPE4.0, CellTiter-Glo, qHTS (AID 1347062; cut-off not given, nearly all actives have AC50 up to about 27 µM;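 as to AC50: cells exposed to compound for two days before readout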); conditions: JHH-DIPG-1 viability, CellTiter-Glo ATP luminescence
[3] = growth inhibition of DIPG glioma cells, dose response, cell-based, SU-DIPG-IV, MIPE4.0, CellTiter-Glo, qHTS (AID 1347063); conditions: SU-DIPG-IV viability, CellTiter-Glo ATP luminescence;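 also: compound exposure lasted 48 hours before the viability readout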
[4] = viability loss in pontine glioma line – cell-based, SU-DIPG-XXV, MIPE5.0, CellTiter-Glo, qHTS, dose response (AID 1347065; cut-off not given, nearly all actives have AC50 up to about 26 µM;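 also: cells exposed to compound for 48 hours before ATP readout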); conditions: CellTiter-Glo ATP luminescence
[5] = JHH-DIPG-1 glioma cell viability, MIPE5.0 library, CellTiter-Glo luminescence, qHTS (AID 1347067; cut-off not given, nearly all actives have AC50 up to about 26 µM;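 also: cells exposed to compound for 48 hours before readout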); conditions: JHH-DIPG-1 glioma viability, CellTiter-Glo ATP luminescence
[6] = SU-DIPG-VI glioma cell viability, MIPE4.0 library, CellTiter-Glo luminescence, qHTS (AID 1347066); conditions: CellTiter-Glo ATP luminescence;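 also: cells exposed to compound for 48 hours before readout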
[7] = SU-DIPG-XXV glioma cell viability, MIPE5.0 library, qHTS (AID 1347068; cut-off not given, nearly all actives have IC50 up to about 30 µM)
[8] = sensitizers of A549 cells to miR-34 induction, primary screen, imaging, A549 dox-inducible miR-34, nuclei and caspase counts (AID 1347080;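 active = compounds whose cell count with miR-34 switched on is under 0.7 times the count with it off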); conditions: A549 miR-34 inducible, Hoechst nuclei count, 48 h
[9] = survival rescue of mitochondrial mutant cells in low glucose, primary screen, MELAS cybrids, Rieske KO mouse fibroblasts, CellTiter-Glo (AID 1508586;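 active = mean z-score across replicates of 1.96 or higher in either the MELAS or the Rieske mutant cell line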;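 also: z relative to plate mean and SD of compound and empty wells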)
[10] = ovarian cancer cell viability with rucaparib, profiling panel, oncology-focused library, rucaparib conditional (AID 1508598;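 active = normalized viability below 100% at a tested concentration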); conditions: patient-derived ovarian cancer cells, CellTiter-Glo viability, 144 h, stronger effect = lower value
[11] = growth inhibition of DIPG glioma cells, dose response, cell-based, SU-DIPG-XIII, MIPE5.0, CellTiter-Glo, qHTS (AID 1347064; cut-off not given, nearly all actives have AC50 up to about 23 µM); conditions: SU-DIPG-XIII viability, CellTiter-Glo ATP luminescence

CCCCCNC(=O)N1CCC(CN(Cc2ccc(Cl)cc2)Cc2ccc([N+](=O)[O-])s2)C1 (centres undefined)
active: AC50 [3] 23.5 µM | AC50 [4] 29.5 µM | AC50 [5] 23.5 µM
inactive: outcome [1] | outcome [2]

CCC(C)CCCCC(=O)N[C@@H](CCN)C(=O)NC(C(=O)N[C@H](CCN)C(=O)N[C@@H]1CCNC(=O)C([C@@H](C)O)NC(=O)[C@@H](CCN)NC(=O)[C@@H](CCN)NC(=O)[C@@H](CC(C)C)NC(=O)[C@H](Cc2ccccc2)NC(=O)[C@H](CCN)NC1=O)[C@@H](C)O (some centres undefined)
inactive: outcome [1] | outcome [2] | outcome [3] | outcome [4] | outcome [6] | outcome [5] | outcome [7]

O=C(C=CC#Cc1cccc(NS(=O)(=O)c2ccccc2)c1)NO
active: AC50 [1] 14.8 µM | AC50 [2] 9.35 µM | AC50 [3] 4.18 µM | AC50 [6] 18.7 µM

O=C(O)[C@H]1O[C@H](Oc2cc3oc(-c4ccccc4)cc(=O)c3c(O)c2O)[C@H](O)[C@@H](O)[C@@H]1O
inactive: outcome [1] | outcome [2] | outcome [3] | outcome [6]

CC1COC2(CCN(c3nc(=O)c4cc(C(F)(F)F)cc([N+](=O)[O-])c4s3)CC2)O1 (centres undefined)
6990: cell count ([8]; measured here: total cells with miR-34 induction, stronger effect = lower value)
8010: cell count ([8]; measured here: total cells without miR-34 induction)
0.894: fold change ([8]; measured here: relative caspase fold change +Dox/-Dox)
-0.174: z-score ([9]; Rieske KO mouse fibroblast survival, CellTiter-Glo 72 h)
active: viability ([10]; at 0.000305 µM, OCI-P5x cells, with rucaparib 20 µM, 100% = cells with rucaparib alone) 99.5% | viability ([10]; at 0.000305 µM, OCI-P5x cells, without rucaparib) 95.5% | viability ([10]; at 0.00122 µM, OCI-P5x cells, without rucaparib) 94.9%
inactive: outcome [1] | outcome [2] | outcome [3] | outcome [4] | outcome [6] | outcome [5] | outcome [7] | fold change ([8]; stronger effect = lower value, cell number ratio, induced over uninduced) 0.872 | z-score ([9]; MELAS cybrid survival, CellTiter-Glo 48 h, stronger effect = higher value) -0.641 | viability ([10]; at 0.000305 µM, OCI-C5x cells, with rucaparib 10 µM, 100% = cells with rucaparib alone) 115% | viability ([10]; at 0.000305 µM, OCI-C5x cells, without rucaparib) 107% | viability ([10]; at 0.00122 µM, OCI-C5x cells, with rucaparib 10 µM, 100% = cells with rucaparib alone) 134% | viability ([10]; at 0.00122 µM, OCI-C5x cells, without rucaparib) 116% | viability ([10]; at 0.00122 µM, OCI-P5x cells, with rucaparib 20 µM, 100% = cells with rucaparib alone) 105% | viability ([10]; at 0.00488 µM, OCI-C5x cells, with rucaparib 10 µM, 100% = cells with rucaparib alone) 129% | viability ([10]; at 0.00488 µM, OCI-C5x cells, without rucaparib) 119% | viability ([10]; at 0.00488 µM, OCI-P5x cells, with rucaparib 20 µM, 100% = cells with rucaparib alone) 102% | viability ([10]; at 0.00488 µM, OCI-P5x cells, without rucaparib) 104% | viability ([10]; at 0.0195 µM, OCI-C5x cells, with rucaparib 10 µM, 100% = cells with rucaparib alone) 126% | viability ([10]; at 0.0195 µM, OCI-C5x cells, without rucaparib) 112% | viability ([10]; at 0.0195 µM, OCI-P5x cells, with rucaparib 20 µM, 100% = cells with rucaparib alone) 105% | viability ([10]; at 0.0195 µM, OCI-P5x cells, without rucaparib) 106% | viability ([10]; at 0.0781 µM, OCI-C5x cells, with rucaparib 10 µM, 100% = cells with rucaparib alone) 118% | viability ([10]; at 0.0781 µM, OCI-C5x cells, without rucaparib) 116% | viability ([10]; at 0.0781 µM, OCI-P5x cells, with rucaparib 20 µM, 100% = cells with rucaparib alone) 107% | viability ([10]; at 0.0781 µM, OCI-P5x cells, without rucaparib) 103% | viability ([10]; at 0.313 µM, OCI-C5x cells, with rucaparib 10 µM, 100% = cells with rucaparib alone) 121% | viability ([10]; at 0.313 µM, OCI-C5x cells, without rucaparib) 118% | viability ([10]; at 0.313 µM, OCI-P5x cells, with rucaparib 20 µM, 100% = cells with rucaparib alone) 111% | viability ([10]; at 0.313 µM, OCI-P5x cells, without rucaparib) 108% | viability ([10]; at 1.25 µM, OCI-C5x cells, with rucaparib 10 µM, 100% = cells with rucaparib alone) 115% | viability ([10]; at 1.25 µM, OCI-C5x cells, without rucaparib) 130% | viability ([10]; at 1.25 µM, OCI-P5x cells, with rucaparib 20 µM, 100% = cells with rucaparib alone) 102% | viability ([10]; at 1.25 µM, OCI-P5x cells, without rucaparib) 108% | viability ([10]; at 5 µM, OCI-C5x cells, with rucaparib 10 µM, 100% = cells with rucaparib alone) 122% | viability ([10]; at 5 µM, OCI-C5x cells, without rucaparib) 121% | viability ([10]; at 5 µM, OCI-P5x cells, with rucaparib 20 µM, 100% = cells with rucaparib alone) 108% | viability ([10]; at 5 µM, OCI-P5x cells, without rucaparib) 105%

NC1CCC(Nc2nc(Nc3ccc(C(=O)N4CCCCC4)cc3)c3ncn(-c4cccc(F)c4)c3n2)CC1 (centres undefined)
inactive: outcome [1] | outcome [2] | outcome [3] | outcome [6]

N[C@H]1CN(c2c(F)cc3c(=O)c(C(=O)O)cn(C4C[C@H]4F)c3c2Cl)CC12CC2 (some centres undefined)
inactive: outcome [1] | outcome [2] | outcome [3] | outcome [6]

Nc1n[nH]c2nnc(-c3c(-c4ccccc4)nn4ccccc34)cc12
active: AC50 [1] 20.9 µM | AC50 [2] 20.9 µM | AC50 [3] 0.209 µM | AC50 [6] 2.96 µM
inactive: outcome [4] | outcome [5] | outcome [7]

CC(C)(C)OC(=O)N[C@H]1CCCCC/C=C\[C@@H]2C[C@@]2(C(=O)NS(=O)(=O)C2CC2)NC(=O)[C@@H]2C[C@@H](OC(=O)N3Cc4cccc(F)c4C3)CN2C1=O
inactive: outcome [1] | outcome [2] | outcome [3] | outcome [11] | outcome [6] | outcome [7]

C=C1/C(=C\C=C2/CCC[C@]3(C)[C@@H]([C@H](C)/C=C/[C@H](C)C(C)C)CC[C@@H]23)C[C@@H](O)C[C@@H]1O
inactive: outcome [7]
active: AC50 [1] 8.33 µM | AC50 [2] 0.418 µM | AC50 [3] 5.9 µM | AC50 [4] 18.6 µM | AC50 [6] 23.5 µM | AC50 [5] 26.3 µM

CC(C)(O)Cn1c(NC(=O)c2ccc(-c3cn[nH]c3)s2)nc2cc(CN3CCOCC3)ccc21
active: AC50 [1] 2.64 µM | AC50 [2] 0.743 µM | AC50 [3] 1.48 µM | AC50 [6] 2.64 µM

CCC[C@H]1C[C@H](C(=O)N[C@@H]([C@@H]2O[C@@H](SC)[C@@H](O)[C@@H](O)[C@H]2O)[C@H](C)Cl)N(C)C1
inactive: outcome [1] | outcome [2] | outcome [3] | outcome [6]

N#CC(=C(O)c1ccc(Cl)cc1Cl)c1nc2cc(Cl)ccc2c(=O)[nH]1
inactive: outcome [1] | outcome [2] | outcome [3] | outcome [6]

CC[C@H]1OC(=O)[C@H](C)[C@@H](O[C@H]2C[C@@](C)(OC)[C@@H](O)[C@H](C)O2)[C@H](C)[C@@H](O[C@@H]2O[C@@H](C)C[C@H](N(C)C)[C@H]2O)[C@](C)(O)C[C@@H](C)C(=O)[C@H](C)[C@@H](O)[C@]1(C)O
inactive: outcome [1] | outcome [2] | outcome [3] | outcome [6]

C=C1C[C@@]2(O)O[C@@]3(C[C@H]2C(C)C)[C@@H](C)CC[C@@H]13
inactive: outcome [1] | outcome [2] | outcome [3] | outcome [11] | outcome [6] | outcome [7]

O=C(O)C1=NC(C(=O)O)CC(/C=C/N2c3cc(O)c(OC4OC(CO)C(O)C(O)C4O)cc3CC2C(=O)O)=C1 (centres undefined)
inactive: outcome [1] | outcome [2] | outcome [3] | outcome [6]

Cc1cc(-c2nnc3n2CCCCC3)c(C)n1-c1ccccc1
inactive: outcome [1] | outcome [2] | outcome [3] | outcome [6]

CN(C)CCCNC(=O)c1ccc(-c2cc(O)c3ncccc3c2)cc1
inactive: outcome [1] | outcome [2] | outcome [3] | outcome [4] | outcome [5]

CC(C)(C)COc1ccc(-n2cc(C(=O)O)cn2)cc1C#N
inactive: outcome [1] | outcome [2] | outcome [3] | outcome [4] | outcome [6] | outcome [7]
